Screening results as filed in PubChem.
Only a selection was taken, and hits are over-represented in it overall.
NS1 inh = blocks influenza NS1 protein function. Potency, µM (highest dose often 46.1 µM), inactives show at the top dose activity, positive = more growth. hit rate 0.4% among 270,000; calls by dose curve; note: potency is the fitted concentration of half-maximal effect; actives are rising curves; nearly all actives have a fitted effect of over 50% in size
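A cell-based growth assay was used: compounds that relieve NS1-induced slow growth of budding yeast raise OD600. Assay medium was yeast nitrogen base with ammonium sulphate and -URA supplement, pH 6.0, with 2% galactose.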
AmpC detergent = inhibitors of E. coli AmpC beta-lactamase with detergent. Potency, µM (doses to about 114 µM), for the others: top-dose activity change, negative = inhibition, usual class: inhibitors. P00811. AmpC hydrolysis of nitrocefin, absorbance 480 nm, 0.01% Triton. hit rate 0.041% among 370,000;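 note: potency is the fitted concentration of half-maximal effect; 0% = no-compound wells and -100% = no-enzyme wells; nearly all actives have a fitted effect of over 25% in size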
Target sequence (P00811 whole entry, looked up): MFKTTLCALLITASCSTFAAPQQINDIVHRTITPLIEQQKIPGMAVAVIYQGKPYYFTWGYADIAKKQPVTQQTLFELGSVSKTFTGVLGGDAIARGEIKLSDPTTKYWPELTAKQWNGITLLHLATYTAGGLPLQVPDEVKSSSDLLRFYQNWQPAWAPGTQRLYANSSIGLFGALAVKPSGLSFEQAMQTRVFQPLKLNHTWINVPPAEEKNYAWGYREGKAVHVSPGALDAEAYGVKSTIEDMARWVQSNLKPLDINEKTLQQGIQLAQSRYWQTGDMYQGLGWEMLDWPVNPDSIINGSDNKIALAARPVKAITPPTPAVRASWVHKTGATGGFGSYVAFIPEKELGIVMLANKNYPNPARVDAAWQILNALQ
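AmpC (5.3 nM in the dispensed reagent) in 20 mM phosphate pH 7.0 with 0.01% (detergent screen) or 0.0001% Triton X-100 was preincubated with compounds for 15 min at room temperature. Nitrocefin was then added from an 800 uM solution, and hydrolysis was followed at 480 nm.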
CHX counter = affects cycloheximide protein synthesis inhibition readout, counter-screen | cell reporter, cycloheximide protein synthesis inhibition counterscreen | max response, % | hit rate 12% among 300,000 | AID 2314; in the data active = max response mostly above about 13%, no sharp cut-off; inactive = mostly below about 14%; note: read at 38.3 µM for the half of the compounds with a filed dose; 0% is about no effect
Shiga toxin inh = Shiga toxin inhibition | inhibition, % at 38.7 µM | hit rate 9.2% among 290,000 | Vero cells, Shiga toxin protein synthesis inhibition reporter | AID 2315; in the data active = inhibition mostly above about 28%, no sharp cut-off; inactive = mostly below about 43%; note: 0% is about no effect
AmpC no deterg = blocks E. coli AmpC beta-lactamase in detergent-free assay | P00811 | AmpC nitrocefin hydrolysis, absorbance 480 nm, 0.0001% Triton | Potency, µM (highest dose often 57.1 µM), inactives show at the top dose activity change, negative = inhibition, actives largely listed as inhibitors | hit rate 0.52% among 330,000 | AID 485341;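 note: potency is the fitted concentration of half-maximal effect; plate controls were no compound for no effect and no enzyme for full effect; nearly all actives have a fitted effect of over 20% in size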
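20 mM phosphate pH 7.0 + 0.01% (detergent screen) or 0.0001% Triton X-100; 5.3 nM AmpC reagent; cpd preinc 15 min RT; nitrocefin (800 uM stock) to start; A480 q20 s × 4 min; Activity was normalised to no-enzyme and no-compound control wells.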
Starred values were filed as active, the others as inactive; ? = inconclusive; · = no result given. Unless noted, calls come from the whole dose curve; as a rule, active = well fitted curve in the direction sought with a large enough effect; inconclusive = small, poorly fitted or top-dose-only effect, or another doubt; inactive = no such curve, though single readings can be large; an effect the other way counts as inactive or inconclusive.

SMILES | NS1 inh | AmpC detergent | CHX counter | Shiga toxin inh | AmpC no deterg
COc1ccc(-c2ccc(-c3nnn(CC(C)=O)n3)cc2)cc1 | 4.1% | -8.0% | 35.0* | 92.8* | -1.3%
COc1cc(OC)c(/C=N/NC(=O)c2ccc(Cn3nc([N+](=O)[O-])cc3C)cc2)c(OC)c1 | -0.3% | 1.3% | -3.4 | -1.8 | -14.8%
O=C(c1cc(COc2c(F)cccc2F)on1)N1CCN(C2CCCCC2)C(=O)C1 | -14.4% | -2.4% | 3.2 | 1.3 | 86.6%
COc1ccccc1C(=O)Nc1cccc(C(=O)c2ccccc2)c1 | -7.5% | -7.5% | 12.7* | 19.6 | -34.2%
O=C(CC1NCCc2ccccc21)Nc1ccccc1Cl (stereo unspecified) | · | 2.4% | 26.0* | 39.2 | -29.2%
O=c1cc(-c2ccccc2)oc2cc(O)c(O)c(O)c12 | · | · | · | · | -29.9%
Cc1ccc(C(=O)Nc2ccc(SC(F)F)cc2)s1 | · | -6.5% | 50.9* | 108.9* | -17.8%
O=C(Nc1cccc([N+](=O)[O-])c1)N1CCCCCC1 | 1.8% | 2.4% | 13.8 | 35.3 | -22.0%
CC(=O)N[C@@H](Cc1c[nH]c2ccccc12)C(=O)OCc1cc(C(F)(F)F)cc(C(F)(F)F)c1 | -56.0% | 0.0% | · | · | 223.4%
CN1CCN(c2ccc(Cl)cc2N)CC1 | 4.9% | 1.2% | 11.2* | 12.8 | -10.5%
Cc1ccc(C)c(N2CCN(S(=O)(=O)c3cc(C(=O)Nc4cc(Cl)cc(Cl)c4)ccc3F)CC2)c1 | · | -0.1% | · | · | ·
COc1ccccc1CNC(=O)c1ccccc1NC(=O)C1=C(C)OCCS1 | -11.3% | -2.7% | 6.9 | 12.3 | -20.2%
O=c1oc(-c2cccs2)nc2sc3c(c12)CCCCC3 | -4.5% | -13.5% | 26.4* | 58.7* | -12.6%
Cc1nn(-c2ccccc2)c(N2CCCC2)c1/C=N/NC(=S)Nc1ccccc1F | 26.3% | -3.0% | 72.4* | 98.1* | -22.3%
Cc1ccc2cc(CN(CC3CCCO3)S(=O)(=O)c3ccccc3)c3nnnn3c2c1 (stereo unspecified) | 10.4% | ? | 11.5 | 29.9 | 23.8%
Cc1ccc(C2(C)NC(=O)N(CC(=O)Nc3ccc(-c4nc5ccc(C)cc5s4)cc3)C2=O)cc1 (stereo unspecified) | -46.2% | -3.3% | 54.4* | 85.2* | -17.1%
Cc1ccc(NC(=O)COC(=O)C2CC2)c(Br)c1 | 18.5% | -9.6% | 40.3* | 61.5* | 0.6%
O=C(O)c1ccc(N/N=C/c2cc3ccccc3nc2Cl)cc1 | -43.8% | 9.4% | 37.8* | 83.6* | -28.9%
COc1ccc2nc(NC(=O)CSc3nnc(C)s3)sc2c1 | 13.1% | 0.0% | 11.6* | 30.1 | -22.7%
Cc1ccc2cc3c(N)[nH]nc3nc2c1 | 3.0% | -2.0% | 21.2* | 14.1 | -15.3%
CCOc1ccc(/C=N/NC(=S)NC2CC3CC2C2C=CCC32)cc1 (stereo unspecified) | 6.5% | ? | 3.8 | 9.9 | -45.8%
O=C(Nc1ccccc1Br)c1cc(=O)c2ccccc2o1 | -16.3% | -8.9% | 22.9 | 99.4* | -16.4%
COc1ccc2nc(NC(=O)CSc3nnnn3C3CCCCC3)sc2c1 | -47.0% | 1.5% | 3.3 | 19.1 | ·
COc1cccc(NC(=O)CSc2nnc(-c3ccc(C)cc3)o2)c1 | -4.3% | ? | 27.8* | 45.2* | -37.5%
CC(C)(C)c1cc(NC(=O)c2cccnc2)no1 | -11.8% | ? | 30.7* | 79.3 | -7.3%
SMILES | NS1 inh | AmpC detergent | CHX counter | Shiga toxin inh | AmpC no deterg
N=C1/C(=C\c2ccc(OCc3ccccc3)cc2)C(=O)N=C2SC(N3CCCC3)=NN12 | 2.6% | -4.4% | 27.1* | 45.3* | -26.9%
COc1ccc(/C=N/N2CCN(Cc3ccc(C)cc3)CC2)cc1Br | -13.0% | ? | -3.5 | · | 1.4%
COc1cc(C2NC(=S)NC(C)=C2C(=O)c2ccccc2)ccc1O (stereo unspecified) | 24.5% | -4.7% | -2.5 | 17.6 | 14.1µM*
Cc1ccc(F)c(C2C3C=CCCC3(C)C(=O)N2Cc2ccccc2)c1 (stereo unspecified) | · | · | -6.1 | 5.7 | ·
Oc1ccc(N2CCN(C(=S)NCCc3ccccc3)CC2)cc1 | -117.2% | -5.6% | 23.6* | 9.1 | -29.0%
COc1ccc(CN2CCc3nc(SCC(=O)Nc4cc(C)cc(C)c4)[nH]c(=O)c3C2)cc1 | · | 2.5% | · | · | ·
Cc1ccnc2nc(C(=O)Nc3nc4ccccc4s3)nn12 | 2.5% | 1.6% | 44.7* | 62.0* | -1.5%
O=C(CC1NCCc2ccccc21)Nc1ccccc1 (stereo unspecified) | · | 8.3% | 23.9* | 35.1* | -30.5%
Cc1cc(C)c(-n2c(SCc3nc4ccccc4s3)n[nH]c2=O)c(C)c1 | -2.2% | 15.5% | 4.0 | 5.7 | 1.3%
CCOC(=O)C1(C)NC(c2cccs2)C2C(=O)N(c3ccc(C)cc3)C(=O)C21 (stereo unspecified) | · | -0.1% | -5.0 | -5.7 | -5.6%
FC(F)(F)c1cc(-c2cccc(Br)c2)nc2ncnn12 | · | 20.2% | · | · | ·
CC(C)(C)C(=O)COc1ccccc1[N+](=O)[O-] | 0.4% | -2.8% | -2.9 | -5.9 | -8.8%
C=CCOc1ccc(C(=O)c2ccccc2)c(OCC(=O)NC2(C#N)CCCC2)c1 | -47.0% | ? | -2.2 | -3.3 | 16.5%
CCOc1ccc(Cc2nc(-c3nonc3N)no2)cc1OCC | 0.4% | -4.0% | 2.1 | 19.0 | -32.5%
O=C(Cc1cccs1)NCc1ccc(F)cc1 | -4.8% | ? | 22.5* | 33.8 | -7.4%
Oc1ccc(Cl)cc1C=NCCc1ccccc1 | 7.8% | -13.1% | 14.9* | 56.8* | -24.2%
C=CCn1c(SCCC)nc(O)cc1=O | ? | 3.9% | 0.9 | -21.4 | -20.3%
COc1ccc(/C(N)=N/OC(=O)COc2ccccc2Cl)cc1 | -2.9% | ? | 45.8* | 25.6* | -12.7%
Cc1cccc(NC(=O)C(=O)NCC(c2cccnc2)N2CCN(Cc3ccccc3)CC2)c1 (stereo unspecified) | · | 18.4% | · | · | ·
CC1(C)S[C@@H]2[C@H](NC(=O)Cc3ccccc3)C(=O)N2[C@@H]1C(=O)O | -7.6% | · | · | · | ·
O=C(CNC(=O)c1ccccc1)c1ccccc1 | · | 0.2% | · | · | -10.4%
N#CCC(=O)N/N=C/c1ccc(Cl)cc1 | -4.7% | -4.9% | -2.5 | -3.0 | ?
O=C(COc1ccccc1)Nc1nc(-c2cccs2)cs1 | -10.8% | -11.6% | -2.4 | 50.7 | -36.4%
CCCOc1ccc(NC(=O)C2CC(=O)N/C(=N/N=C(C)/C=C/c3ccc(N(C)C)cc3)S2)cc1 (stereo unspecified) | ? | -6.8% | 39.7* | 82.2* | -59.1%
COc1ccc(C(=O)COC(=O)C(CCSC)NC(=O)COc2ccccc2)cc1 (stereo unspecified) | · | -10.2% | · | · | -0.4%
COc1ccccc1-c1cc(C(=O)NC2CCCC2)no1 | -36.0% | 5.2% | 15.6* | 71.0* | -15.4%
CC(C)(C)C(=O)Nc1ccc(/C=C/C(=O)c2ccco2)cc1 | -16.4% | -13.2% | 25.1* | · | -23.3%
Clc1ccc(-c2nnc3sc(-c4ccccn4)nn23)cc1 | -7.4% | -12.0% | -2.4 | 17.7 | -9.6%
CCCCOc1ccc(-c2nnn(C(C)(C)C(=O)OC)n2)cc1 | -33.6% | ? | 32.0* | 56.7* | 45.0%
CCc1cccc(CC)c1NC(=O)CSc1nnc(C2CC2)n1C | -15.4% | ? | -3.6 | -5.5 | -0.4%
